We go through 16 compounds from PubChem BioAssay (NCATS).

Assay [1] can be described thus: qHTS of pediatric cancer cell lines to identify multiple opportunities for drug repurposing: Primary screen for BT-37 cells (AID 1347094). Further: series mostly up to about 57 µM. In a few lines: (§1)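 Cells plated at 500-1,000/well in growth medium, compounds added after 5 h. MIPE tested at 11 points (from 0.78 nM), NPC at 8 points (from 0.59 nM). CellTiter-Glo luminescence after 48 h; concentration-response curves from primary screen.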
Background: qHTS replaces the single test concentration by a dilution series.

Assay [2] is described as follows: qHTS of pediatric cancer cell lines to identify multiple opportunities for drug repurposing: Primary screen for NB-EBc1 cells (AID 1347095). Further: potency means the concentration at half of the fitted maximal effect. In short, it runs like this:
as §1

The nature of assay [3]: qHTS of pediatric cancer cell lines to identify multiple opportunities for drug repurposing: Primary screen for U-2 OS cells (AID 1347096). Further: nearly all actives have a fitted effect of over 50% in size. In a few lines: (§2)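 Cells (500-1,000/well) rested 5 h, then received compounds for 48 h; metabolically active cells were measured by CellTiter-Glo luminescence. Final concentrations spanned up to 46 µM (MIPE, 11-point) or 0.59 nM-46 µM (NPC, 8-point) in primary screens, 11-point in follow-ups.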

A short description of assay [4]: qHTS of pediatric cancer cell lines to identify multiple opportunities for drug repurposing: Primary screen for Saos-2 cells (AID 1347097). Further: nearly all actives have a fitted effect of over 40% in size. Further: potency means the concentration at half of the fitted maximal effect. In short, it runs like this: as §1
The nature of assay [5]: qHTS of pediatric cancer cell lines to identify multiple opportunities for drug repurposing: Primary screen for SK-N-SH cells (AID 1347098).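 Further: DMSO served as neutral control and bortezomib at 2.3 µM as positive control; nearly all actives have a fitted effect of over 65% in size.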 In a few lines:
as §2

Assay [6] in a line: qHTS of pediatric cancer cell lines to identify multiple opportunities for drug repurposing: Primary screen for NB1643 cells (AID 1347099). Further: nearly all actives have a fitted effect of over 50% in size. Further: potency means the concentration at half of the fitted maximal effect. In short, it runs like this: as §1
Assay [7] is described as follows: qHTS of pediatric cancer cell lines to identify multiple opportunities for drug repurposing: Primary screen for LAN-5 cells (AID 1347100). In short, it runs like this: as §2
A short description of assay [8]: qHTS of pediatric cancer cell lines to identify multiple opportunities for drug repurposing: Primary screen for BT-12 cells (AID 1347101). Further: nearly all actives have a fitted effect of over 25% in size. In a few lines: as §2
A short description of assay [9]: qHTS of pediatric cancer cell lines to identify multiple opportunities for drug repurposing: Primary screen for Rh18 cells (AID 1347102). Further: nearly all actives have a fitted effect of over 65% in size. In short, it runs like this: as §2
A short description of assay [10]: qHTS of pediatric cancer cell lines to identify multiple opportunities for drug repurposing: Primary screen for OHS-50 cells (AID 1347103). Further: nearly all actives have a fitted effect of over 40% in size. In a few lines: as §2
Assay [11] is described as follows: qHTS of pediatric cancer cell lines to identify multiple opportunities for drug repurposing: Primary screen for RD cells (AID 1347104). Further: nearly all actives have a fitted effect of over 55% in size. Further: potency means the concentration at half of the fitted maximal effect. In a few lines: as §1
A short description of assay [12]: qHTS of pediatric cancer cell lines to identify multiple opportunities for drug repurposing: Primary screen for control Hh wild type fibroblast cells (AID 1347106).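 Further: series mostly up to about 46 µM; a drop in luminescence marks cytotoxicity and a rise apparent proliferation; nearly all actives have a fitted effect of over 55% in size.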 In a few lines:
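Cells (500-1,000/well) in growth media were settled 5 h at 37 degrees C, then given compounds for 48 h. Viability was read as CellTiter-Glo luminescence. Primary runs used MIPE at 11 points (0.78 nM-46 µM) and NPC at 8 points (0.59 nM-46 µM); follow-ups used 11 points.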

The nature of assay [13]: qHTS of pediatric cancer cell lines to identify multiple opportunities for drug repurposing: Primary screen for Rh30 cells (AID 1347107). Further: nearly all actives have a fitted effect of over 75% in size. Further: potency means the concentration at half of the fitted maximal effect. In short, it runs like this: as §2
A short description of assay [14]: qHTS of pediatric cancer cell lines to identify multiple opportunities for drug repurposing: Primary screen for Rh41 cells (AID 1347108). Further: nearly all actives have a fitted effect of over 70% in size. Further: potency means the concentration at half of the fitted maximal effect. In a few lines: as §1
Assay [15] can be described thus: qHTS of pediatric cancer cell lines to identify multiple opportunities for drug repurposing: Primary screen for MG 63 (6-TG R) cells (AID 1347105). Further: nearly all actives have a fitted effect of over 50% in size. In short, it runs like this:
as §1

SMILES strings stand for the structures. Results filed as inconclusive are left out. Activity calls are given as the source filed them. The call rests on the fitted dose curve; in most records, active means well fitted curve in the direction sought with a large enough effect; inconclusive means small, poorly fitted or top-dose-only effect, or another doubt; inactive means no such curve, though single readings can be large; an effect the other way counts as inactive or inconclusive.

For the compound `CCCC(C)(COC(N)=O)COC(=O)NC(C)C` (stereo unspecified), the Potency entry in assay [1], in assay [2], in assay [3], in assay [4], in assay [5] and in assay [6] was “inactive” throughout. In addition, the Potency entry in assay [7], in assay [8], in assay [9], in assay [10], in assay [11] and in [12] was “inactive” each time. The Potency result in assay [13] and in assay [14] was “inactive” in each case.

With `CC(O)(CS(=O)(=O)c1ccc(F)cc1)C(=O)Nc1ccc(C#N)c(C(F)(F)F)c1` (stereo unspecified), the Potency entry in assay [1], in [3], in assay [5] and in [9] was “inactive” in each case. In addition, the Potency in assay [2] is 3.32 µM (active); in [4], 23.5 µM (active); in assay [6], 3.32 µM (active); in assay [11], 5.9 µM (active); in [13], 3.72 µM (active); in [14], 3.72 µM (active).

Turning to `C=C1CC[C@@]2(O)[C@H]3Cc4ccc(O)c5c4[C@@]2(CCN3CC2CC2)[C@H]1O5`, the Potency result in assay [1], in [2], in assay [3], in [4], in assay [5] and in assay [6] was “inactive” in each case. Besides, the Potency entry in [7], in assay [8], in assay [9], in assay [10], in assay [11] and in assay [15] was “inactive” throughout. Also, the Potency entry in [12], in [13] and in [14] was “inactive” each time.

Take `CC(C)CC(N(C)C)C1(c2ccc(Cl)cc2)CCC1` (stereo unspecified): the Potency entry in [1], in assay [2], in [3], in assay [4], in [5] and in assay [6] was “inactive” throughout. For the same compound, the Potency result in [7], in assay [8], in assay [9], in assay [10], in [11] and in assay [15] was “inactive” in each case. The Potency result in assay [12], in assay [13] and in assay [14] was “inactive” in each case.

On to `Cc1cccc(C)c1NC(=O)CN1CCCC1=O`, for which the Potency entry in [1], in assay [2], in [3], in [4], in assay [5] and in assay [6] was “inactive” each time. The Potency entry in assay [7], in assay [8], in assay [9], in assay [10], in assay [11] and in [12] was “inactive” in each case. For the same compound, the Potency result in assay [13] and in [14] was “inactive” in each case.

Take `CC(=O)[C@H]1CC[C@H]2[C@@H]3CC[C@H]4C[C@H](O)CC[C@]4(C)[C@H]3C(=O)C[C@]12C`: the Potency result in assay [1], in assay [2], in [3], in [4], in assay [5] and in assay [6] was “inactive” each time. Moreover, the Potency result in [7], in assay [8], in assay [9], in assay [11], in assay [12] and in [13] was “inactive” throughout. Moreover, the Potency entry in assay [14] was “inactive”.

For `CC1NCCOC1c1ccccc1` (stereo unspecified), the Potency entry in assay [1], in assay [2], in assay [3], in assay [4], in assay [5] and in [6] was “inactive” in each case. In addition, the Potency result in [7], in assay [8], in [9], in assay [10], in assay [11] and in assay [12] was “inactive” each time. In addition, the Potency result in [13] and in assay [14] was “inactive” throughout.

As to `C[C@]12CCC(=O)C(O)=C1CC[C@@H]1[C@@H]2CC[C@]2(C)C(=O)CC[C@@H]12`, the Potency entry in [1], in assay [2], in assay [3], in [4], in assay [5] and in [6] was “inactive” each time. For the same compound, the Potency entry in [7], in assay [8], in [9], in assay [10], in assay [11] and in [15] was “inactive” in each case. Also, the Potency result in assay [12], in [13] and in [14] was “inactive” in each case.

Take `NP(N)(=O)NC(=O)c1ccc(F)cc1`: the Potency entry in assay [1], in assay [2], in assay [3], in assay [4], in assay [5] and in assay [6] was “inactive” each time. The Potency result in assay [7], in [8], in [9], in [10], in [11] and in assay [12] was “inactive” in each case. The Potency result in assay [13] and in assay [14] was “inactive” throughout.

In the case of `CC(=O)[C@H]1CC[C@H]2[C@@H]3CC[C@H]4C[C@](C)(O)CC[C@]4(C)[C@H]3CC[C@]12C`, the Potency result in [1], in assay [2], in [3], in [4], in assay [5] and in assay [6] was “inactive” each time. The Potency result in assay [7], in assay [8], in assay [9], in assay [10], in [11] and in assay [15] was “inactive” in each case. The Potency result in assay [12], in assay [13] and in assay [14] was “inactive” in each case.

With `COc1ccc(C(=O)c2c(C)n(CCN3CCOCC3)c3ccccc23)cc1`, the Potency entry in assay [1], in [2], in assay [3], in assay [4], in assay [5] and in [6] was “inactive” throughout. Moreover, the Potency entry in assay [7], in [8], in assay [9], in assay [11], in assay [12] and in assay [13] was “inactive” throughout. The Potency entry in [14] was “inactive”.

On to `NN=C(N)N`, for which the Potency result in assay [1], in assay [2], in [3], in assay [4], in assay [5] and in assay [6] was “inactive” in each case. Moreover, the Potency entry in assay [7], in assay [8], in assay [9], in assay [10], in assay [11] and in assay [12] was “inactive” in each case. In addition, the Potency entry in assay [13] and in assay [14] was “inactive” throughout.

`COc1ccc(C(CN(C)C)C2(O)CCCCC2)cc1` (stereo unspecified): the Potency entry in [1], in assay [2], in [3], in assay [4], in [5] and in assay [6] was “inactive” each time. Further, the Potency entry in assay [7], in assay [8], in assay [9], in assay [10], in [11] and in [12] was “inactive” in each case. Moreover, the Potency entry in assay [13] and in assay [14] was “inactive” throughout.

Regarding `CCOP(=S)(OCC)Oc1cc(C)nc(C(C)C)n1`, the Potency entry in assay [1], in assay [2], in [3], in assay [4], in [5] and in assay [6] was “inactive” throughout. Besides, the Potency entry in assay [7], in assay [8], in assay [9], in assay [10], in assay [11] and in assay [15] was “inactive” throughout. The Potency result in assay [12], in assay [13] and in assay [14] was “inactive” in each case.

For the compound `Nc1ccncc1`, the Potency result in [1], in assay [2], in assay [3], in assay [4], in assay [5] and in assay [6] was “inactive” in each case. The Potency result in [7], in assay [8], in [9], in [10], in assay [11] and in [12] was “inactive” throughout. In addition, the Potency entry in assay [13] and in assay [14] was “inactive” throughout.

For `CC(CCc1ccccc1)NC(C)C(O)c1ccc(O)cc1` (stereo unspecified), the Potency entry in [1], in [2], in assay [3], in [4], in assay [5] and in assay [6] was “inactive” each time. The Potency entry in [7], in assay [8], in [9], in assay [11], in assay [12] and in [13] was “inactive” throughout.
